From PubChem BioAssay AID1645858 (Buhrlage Lab, Dana-Farber Cancer Institute and Novartis …, 2021)
The whole screen tested about 47,000 compounds, of which about 330 (0.7%) were called active. The list comes from a sample in which actives are over-represented; it also holds similar structures and randomly drawn compounds. Values without a mark were called inactive. Cut-off read from the data, not from the text of the source: active = inhibition above about 30%; inactive = the rest.

Molecular target: OTU domain-containing protein 3 (Homo sapiens) (UniProt Q5T2D3)
Assay: blocks human OTUD3 ubiquitin-rhodamine cleavage (AID 1645858)
Settings: purified OTUD3, Ub-rhodamine fluorescence, 2 h; at 25 µM; hits give high values

Sequence of OTU domain-containing protein 3 (Homo sapiens) (Q5T2D3 whole entry, looked up, the tested form may be a part): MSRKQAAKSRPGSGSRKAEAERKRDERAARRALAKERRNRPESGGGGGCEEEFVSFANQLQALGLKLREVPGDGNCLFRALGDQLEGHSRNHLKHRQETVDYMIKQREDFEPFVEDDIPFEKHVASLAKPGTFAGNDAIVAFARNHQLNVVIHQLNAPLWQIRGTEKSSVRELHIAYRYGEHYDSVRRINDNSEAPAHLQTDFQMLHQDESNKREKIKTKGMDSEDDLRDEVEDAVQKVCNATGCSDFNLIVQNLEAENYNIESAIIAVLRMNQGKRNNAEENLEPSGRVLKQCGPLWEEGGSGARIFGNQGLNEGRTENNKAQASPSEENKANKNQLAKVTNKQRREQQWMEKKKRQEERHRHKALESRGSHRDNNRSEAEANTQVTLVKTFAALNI

Row | SMILES | inhibition
1 | CCn1c(CNC(=O)c2ccco2)nnc1SCC(=O)Nc1ccc(C)cc1 | 0.297%
2 | Cc1occc1C(=O)Nc1cc(-c2ccc(F)cc2)nn1C | -0.358%
3 | CCNC1CN(C(=O)Cn2nnc3ccccc32)C2(CCCCC2)C1 (stereo not drawn) | 2.28%
4 | C#CCOc1ccc2ccccc2c1CN1CCc2ccccc2C1 | 14.8%
5 | CNc1nc(N2CCCCCC2)nc(-n2cnc(SC)n2)n1 | -0.432%
6 | COc1c(O)c2c(=O)cc(OC)c3c4c(OC)cc(=O)c5c(O)c(OC)c(CC(C)OC(=O)c6ccccc6)c(c(c1CC(C)OC(=O)Oc1ccc(O)cc1)c23)c54 (stereo not drawn) | -24.8%
7 | CC(=O)c1ccc(NC(=O)CSc2ncnc3c2cnn3-c2ccc(C)cc2C)cc1 | -0.915%
8 | CC(=O)c1sc(NC(=O)c2ccc(S(=O)(=O)N3CC(C)CC(C)C3)cc2)nc1C (stereo not drawn) | 4.19%
9 | O=C(COc1cccc2ccc(N3CCC(Cc4ccccc4)CC3)nc12)NCc1ccc(F)cc1 | 36.2% (active)
10 | CCc1nnc(-c2ccc(=O)n(CC(=O)N3CCN(C(C)C)CC3)c2)o1 | -5.08%
11 | O=C(N[C@@H]1C[C@@H](Oc2cccnc2)[C@H](O)[C@H]1N1CCCCC1)c1ccccn1 | -9.39%
12 | Cc1cc(C)n(CCCNS(=O)(=O)c2ccc(C(C)(C)C)cc2)n1 | -3.74%
13 | Cc1ccc(S(=O)(=O)N2CCC3(CC2)OC(C(=O)NCC(C)C)Cn2ccnc23)cc1 (stereo not drawn) | -3.62%
14 | CN(C(=O)COc1ccc(C(N)=O)cc1)C1CCCCC1 | -6.97%
15 | CCC(C)C1NC(=O)C(Cc2ccc(O)cc2)NC(=O)C(CCC(N)=O)NC(=O)C2CCCN2C(=O)C(C(C)C)NC(=O)C(CCC(=O)O)NC(=O)C(C(C)O)NC(=O)C(NC(=O)C(CCCN)NC(=O)C(CCC(=O)O)NC(=O)CCCCCCCCCCCCCC(C)C)Cc2ccc(cc2)OC1=O (stereo not drawn) | 5.05%
16 | O=C(Cc1c(Cl)cccc1Cl)NCc1cccc(C(F)(F)F)c1 | 4.26%
17 | Cc1ccccc1CNC(=O)c1cn(C)nc1S(=O)(=O)N1CCC(C)CC1 | 1.12%
18 | O=C(c1ccc(N2CCCC2)nn1)N1CCN(c2ccccn2)CC1 | 0.782%
19 | Clc1ccc(CNC2CCN(Cc3ccccc3)C2)cc1Cl (stereo not drawn) | 5.2%
20 | NS(=O)(=O)c1cccc(CNC(=O)C2(c3ccccc3)CCC2)c1 | 0.73%
21 | N#Cc1ccc(NC(=O)Nc2cccn(Cc3ccccc3F)c2=O)cc1 | 37.7% (active)
22 | c1cc(CNCc2ccc3c(c2)OCO3)ccn1 | 0.0568%

Row | SMILES | inhibition
23 | C=C1CCC2[C@](C)(CCC[C@]2(C)C(=O)OC)[C@H]1CCc1ccoc1/C=C/C(=O)O (stereo partly drawn) | 57.1% (active)
24 | O=C(NCCc1ccccc1)c1ccc2c(=O)nc3c(-c4ccccc4F)n[nH]n3c2c1 | -7.12%
25 | CCN1C(=O)COc2cc(-c3noc(C(=O)N4CCN(c5ccccc5)CC4)n3)ccc21 | 5.26%
26 | COc1ccccc1C(=O)Nc1ccc(N(c2ccccc2)C(C)C)cc1 | 2.72%
27 | Cc1cccc(-c2c3c(=O)n(C)c(=O)n(C)c3cn2Cc2ccc(F)cc2)c1 | -12.7%
28 | CC(C)c1cc(C2CCCN2C(=O)Cc2ccc(F)cc2)no1 (stereo not drawn) | 2.85%
29 | CC(=O)N1Cc2ccccc2CC2(CCN(Cc3cccnc3)CC2)C1 | 4.03%
30 | Cc1cccc(-c2nnc(-c3cccc(S(=O)(=O)N4CCCC4)c3)o2)c1 | 10.7%
31 | O=C(Cn1c(=O)n(Cc2ccc3c(c2)OCO3)c(=O)c2ccccc21)NCc1ccco1 | 0.529%
32 | NS(=O)(=O)c1ccc(NS(=O)(=O)c2ccc(NC(=O)c3ccccc3)cc2)cc1 | 4.22%
33 | CC(=O)N[C@@H]1C[C@H](c2cccc(F)c2)O[C@@H]2CCC[C@@H]12 | -4.95%
34 | Cc1cc(C(=O)N2CCCCC2c2[nH]ncc2C)c2c(C)noc2n1 (stereo not drawn) | 11.6%
35 | O=C(c1ccncc1)N1CC[C@@H]2CN(Cc3cccc(Cl)c3)S(=O)(=O)[C@@H]2CC1 | 2.12%
36 | CCOc1ccccc1Oc1nnnn1-c1ccccc1 | 23%
37 | O=C(CNC(=O)C1COc2ccccc2O1)Nc1ccccc1Br (stereo not drawn) | -5.2%
38 | Cc1cnc2nc3c(cc2c1)CN(S(=O)(=O)c1cc(F)ccc1C)CC3 | -230%
39 | COC(=O)c1cc(S(=O)(=O)Nc2ccc(NC(=O)c3ccccc3)cc2)ccc1Cl | 2.44%
40 | COC(=O)c1ccc(CN(C)C(=O)c2ccc(-c3nnc(-c4ccccc4)o3)cc2)cc1 | -0.482%
41 | Cc1cc(C)c2nc3c(cc2c1)CN(Cc1ccco1)C(=O)O3 | 19.2%
42 | Clc1ccccc1-c1nc2nc3ccccc3nc2n1CC1CCCO1 (stereo not drawn) | -16%
43 | CCOc1ccc(S(=O)(=O)N2CCCC2c2ccco2)cc1 (stereo not drawn) | -0.738%
